Assay outcomes from PubChem BioAssay.
12-LOX inh: ALOX12 (human) lipoxygenase inhibition | P18054 | purified 12hLO, xylenol orange hydroperoxide absorbance | Potency, µM (series often up to 108 µM), usual class: inhibitors | 580,000 tested, 1.1% active
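Purified human 12hLO (150 nM final) in 25 mM Hepes, 0.01% Triton X-100, pH 7.0 was preincubated 15 min at room temperature with compound. Then 40 uM arachidonic acid was added, 30 min. Hydroperoxide was read by Fe-XO absorbance ratio 573/405 nm.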
G9a block: blocks human histone lysine methyltransferase G9a. Q96KQ7. G9a H3K9 monomethylation, AlphaScreen, 2 h. Potency, µM (highest dose often 102 µM), usual class: inhibitors. 350,000 tested, 8.8% active. AID 504332; note: nearly all actives have a fitted effect of over 75% in size
Target sequence (Q96KQ7 913-1193 limits assumed): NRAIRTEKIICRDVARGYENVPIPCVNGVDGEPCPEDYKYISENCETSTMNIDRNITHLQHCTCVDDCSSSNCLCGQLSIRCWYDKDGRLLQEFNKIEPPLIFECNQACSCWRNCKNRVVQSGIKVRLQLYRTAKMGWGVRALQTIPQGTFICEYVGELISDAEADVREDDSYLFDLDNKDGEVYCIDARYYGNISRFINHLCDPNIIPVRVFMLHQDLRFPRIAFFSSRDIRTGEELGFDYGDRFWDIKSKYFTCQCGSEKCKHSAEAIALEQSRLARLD
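Using a bead-based AlphaScreen, monomethylated H3K9 product from 2 h room-temperature reactions (G9a 20 nM, peptide 500 nM, SAM 20 uM) was detected with 0.5 ug/mL rabbit anti-H3K9me1 antibody.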
Glioma ERSR ind: ER stress response induction in glioma | U87-MG GRP78 promoter luciferase reporter, 16 h | Potency, µM, hits mostly activators | 420,000 tested, 0.02% active; note: series mostly up to about 76 µM; nearly all actives have a fitted effect of over 35% in size
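ERSR induction read as luciferase luminescence (Bright-Glo, 10 min at room temperature) in stably transfected human U87-MG glioma cells exposed to compounds for 16 h, using GRP78 as sensor.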
Sfp inh: Sfp phosphopantetheinyl transferase inhibition; Q9F4F7; Biochemical Sfp PPTase activity, qHTS; Potency, µM, hits mostly inhibitors; 310,000 tested, 3.5% active; AID 1490;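 note: the enzyme is Sfp with the accession as filed and its product quenches rhodamine fluorescence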
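Step 1, compound plus 15 nM Sfp-PPTase, 15 min, room temperature. Step 2, add rhodamine-CoA (5 uM) and BHQ-2-YbbR (12.5 uM). Step 3, read 525/598 nm fluorescence at 0 and 30 min.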
VDR inhibitor: blocks the human vitamin D receptor; AID 504847; 400,000 tested, 0.93% active; Potency, µM, most hits filed as inhibitors; P11473; VDR-SRC2-3 peptide fluorescence polarization, 2 h
Target sequence (P11473 whole entry, looked up): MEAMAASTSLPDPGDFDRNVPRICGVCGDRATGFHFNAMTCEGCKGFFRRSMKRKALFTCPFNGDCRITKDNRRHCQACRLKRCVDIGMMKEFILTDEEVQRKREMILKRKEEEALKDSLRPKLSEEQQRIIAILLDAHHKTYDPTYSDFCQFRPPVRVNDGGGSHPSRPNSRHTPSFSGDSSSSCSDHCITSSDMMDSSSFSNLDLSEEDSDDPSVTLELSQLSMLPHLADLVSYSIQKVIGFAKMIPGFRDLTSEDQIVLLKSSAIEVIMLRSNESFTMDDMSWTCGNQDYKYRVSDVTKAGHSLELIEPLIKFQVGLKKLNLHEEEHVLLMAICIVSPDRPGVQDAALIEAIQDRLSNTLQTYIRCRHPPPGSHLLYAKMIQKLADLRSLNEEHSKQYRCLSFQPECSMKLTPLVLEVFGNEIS
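Compounds are added to VDR with labelled SRC2-3 coactivator peptide and held 2 h at room temperature. Inhibition of the VDR–peptide interaction is then read as a change in fluorescence polarization.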
Numbers stand for hits; . = inactive; ? = inconclusive; / = not tested or not shown; ! = not confirmed by another sample; [ ] = another dose, or the depositor's remark. Many of the other results were omitted from the sample, so hits are more common in it than they were. Calls come from the whole dose curve; as a rule, active = well fitted curve in the direction sought with a large enough effect; inconclusive = small, poorly fitted or top-dose-only effect, or another doubt; inactive = no such curve, though single readings can be large; an effect the other way counts as inactive or inconclusive.

SMILES	12-LOX inh	G9a block	Glioma ERSR ind	Sfp inh	VDR inhibitor
COc1cccc(CN(C)C(=O)c2cc(-c3ccc(F)cc3)nc3ccccc23)c1	/	?	.	22µM	.
CCCCOc1ccc2c(-c3ccccc3)cc(=O)oc2c1C	.	/	/	/	/
Cc1cc(=O)[nH]c2sc3c(C(F)(F)F)cc(=O)[nH]c3c12	.	/	/	/	/
CC1CCN(S(=O)(=O)c2cc(C(=O)NCc3ccc(N(C)C)cc3)n(C)c2)CC1	.	10µM	.	/	.
CCN(CC)C(=S)SC(c1ccc2ccccc2c1[N+](=O)[O-])S(=O)(=O)c1ccc(C)cc1 (stereo not given)	.	/	/	/	/
OC(COC(c1ccc(F)cc1)c1ccc(F)cc1)CN1CCCC1 (stereo not given)	?	.[0.501 µM]	.	79µM	.
Cc1ccc(C)c(S(=O)(=O)N2CCN(C(=O)c3ccc(N4CCCC4)c([N+](=O)[O-])c3)CC2)c1	.	31.6µM	.	.	.
O=C(CC1C=CCC1)Nc1ccc(SC2CCCC2)cc1 (stereo not given)	.	/	/	/	/
S=c1[nH]nc(Nc2ccccc2Cl)s1	32µM	1.4µM	.	.	.
O=C(NCc1ccccn1)c1cc(S(=O)(=O)C2CCS(=O)(=O)C2)ccc1F (stereo not given)	.	/	/	/	/
Clc1ccc(OCCCNCc2ccccc2)c(Br)c1	?	13µM	.	?	.
CCCN1C(=O)S/C(=C\c2ccc(N3CCOCC3)o2)C1=O	39.8µM	3.98µM	.	3.16µM	31.6µM
CC(C)CCn1c(O)c(N=NC(=O)Cn2ccc(C(F)(F)F)n2)c2ccccc21	.	.	.	.	79µM
O=C(N/N=C/c1ccccn1)c1cc(Br)ccc1O	.	.	.	.	.
O=C(c1ccco1)N1CCN(Cc2ccccc2F)CC1	.	28µM	.	.	.
CCCCC1=CC2=C(c3ccco3)C(=O)C(C)(OC(=O)c3ccc(OC)cc3)C(=O)C2=CN1CCc1ccccn1 (stereo not given)	.	.	.	56µM!	?
CCOC(=O)Cc1c[nH]c(=S)[nH]c1=O	?	.[2.33 µM]	.	79.4µM	.
O=C1C(Cl)=C(N2CCOCC2)C(=O)N1c1ccccc1Cl	.	.	.	.	45µM
O=C(C=C1SCCS1)/C=C/c1ccco1	?	39.8µM	.	44.7µM	.
CNC(=O)N1CCC2(CC1)CN(C(C)=O)CC2COC (stereo not given)	.	/	/	/	/
Cc1cn2nc(C(=O)N3CCC(C(=O)NCCc4ccccc4)CC3)cc2c(=O)[nH]1	.	/	/	/	/
CN1CC(c2ccccc2)CC2(CCN(C(=O)CCCn3ccnc3)CC2)C1 (stereo not given)	.	/	/	/	/
CC1CSc2ccccc2NC1=S (stereo not given)	.	?	.	.	.
O=C(O)c1cccc(NC(=O)c2cn(-c3ccccc3)nc2-c2cccc(Br)c2)c1	.	.	.	.	.
CCOc1cccc(=O)c2c(C)n(-c3ccc(C(=O)O)cc3)c(C)c12	?	/	.	28µM	.
SMILES	12-LOX inh	G9a block	Glioma ERSR ind	Sfp inh	VDR inhibitor
O=C(O)c1cc(O)c2c(c1)C(=O)c1cc(O)cc(O)c1C2=O	?	.[12.7 µM]	.	10µM!	.
Nc1ccccc1SC/C=C/CSc1ccccc1N	.	11µM	.	.	.
CCOC(=O)COc1ccc2c(=O)c(Oc3ccc(C(=O)OCC)cc3)c(C)oc2c1	.	/	/	/	/
Cc1noc(NS(=O)(=O)c2cccc3c(N(C)C)cccc23)c1C	?	/	.	50.1µM	25.1µM
O=C1CCCC(O)=C1N=Nc1cccc(C(=O)O)c1	?	28µM	.	.	.
CCCCN1C(=O)c2ccccc2C(C(=O)Nc2ccccn2)C12CCCC2 (stereo not given)	.	/	/	/	/
Cc1cccc(OCc2n[nH]c(=S)o2)c1C	.	20µM	.	.	.
CCCCN(C)CCNC(=S)Nc1ccc2nc(N3CCN(CC)CC3)cc(C)c2c1	.	45µM	.	.	.
COC(=O)C1=C(C)N(CCc2ccc(OC)c(OC)c2)C(=O)/C1=C\N(C)C	.	45µM	.	.	?
COc1cc([N+](=O)[O-])ccc1NC(=S)NNC(=O)c1ccc2c(c1)OCO2	.	8.9µM	.	.	.
Cc1ccc(Cl)cc1N1CCN(C(=O)C2CCN(Cc3nc(-c4cccc(Cl)c4)oc3C)CC2)CC1	?	?	.	/	.
CN(C)CCNC(=O)c1ccc(Sc2ccc(Br)cc2)c([N+](=O)[O-])c1	?	35.5µM	.	.	.
COCCN1CCCCCC(O)c2cc(C(=O)NC3CCCCC3)ccc21 (stereo not given)	.	/	/	/	/
COc1ccc(C(=O)N2CCN(c3cc(-c4ccc(Cl)cc4)[nH]n3)CC2)cc1F	.	/	/	/	/
CN(Cc1ccc(Cl)cc1Cl)C(=O)CCN=C1NS(=O)(=O)c2ccccc21	.	/	/	/	/
O=C(COc1ccccc1Cl)Nc1ccc(C(=O)O)cc1NC(=O)COc1ccccc1Cl	.	.[12.7 µM]	.	.	.
COCCN1CCC(CNCc2cn(-c3cc(C)ccc3C)nc2-c2ccccc2)C1 (stereo not given)	.	.	.	50µM	.
CCOc1ccccc1/C=N/n1c(C2CCCCC2)n[nH]c1=S	.	14.1µM	.	.	.
CC(NC(=O)COc1ccc(Br)cc1)C(=O)O (stereo not given)	?	?	.	.	.
Cc1ccc(CNC(=O)N2CCCCCNC(=O)CC2c2ccccc2)cc1 (stereo not given)	.	/	/	/	/
CCOc1ccc(N(C(=O)C23CC4CC(CC(C4)C2)C3)C2C=CS(=O)(=O)C2)cc1 (stereo not given)	.	/	/	/	/
Cc1nc(NCc2ccccc2)sc1C(=O)Nc1ccccc1	.	50µM	.	.	.
CCOC(=O)Cn1c(S(=O)(=O)Cc2ccc(Cl)cc2)nc(-c2ccccc2)c1-c1ccccc1	.	/	.	.	.
Cc1cccc2nc(CSc3ccccc3N)cn12	.	/	.	/	.
CC1CCCCN1c1nc2nnnn2c2sc3c(c12)CCN(Cc1ccccc1)C3 (stereo not given)	.	/	/	/	/
SMILES	12-LOX inh	G9a block	Glioma ERSR ind	Sfp inh	VDR inhibitor
Cc1cc(C)cc(Nc2nc3ccccc3nc2NS(=O)(=O)c2ccc(F)cc2)c1	.	/	/	/	/
Clc1ccccc1CN1CCN(c2ncnc3nc[nH]c23)CC1	.	/	/	/	/
O=C(O)CCc1ccc(-c2ccc(F)cc2)n1CC1CCCO1 (stereo not given)	.	?	.	.	.
CCOc1ccc(NC(=S)Nc2cc(OC)c(Cl)cc2OC)cc1	40µM	?	.	?	.
C=CS(=O)(=O)c1ccc(Oc2ccc(S(=O)(=O)C=C)cc2)cc1	.	?	.	?	45µM
CCCCOC(=O)C1=C(C)Nc2ncnn2C1c1ccc(OC)c(OC)c1 (stereo not given)	.	50.1µM	.	.	.
CSc1ccc(NC(=O)Cc2cccs2)cc1	.	/	/	/	/
CC(C)C(Nc1ccc(C(F)(F)F)cc1[N+](=O)[O-])C(=O)O (stereo not given)	.	?	.	.	.
COc1ccc(NCC(=O)Nc2ccccc2C(=O)NC2CC2)cc1	.	/	/	/	/
CC(=O)Oc1ccc(C(=O)OCC(=O)c2c(N)n(C)c(=O)n(C)c2=O)cc1OC(C)=O	.	50.1µM	.	.	.
COC(=O)c1ccccc1NC(=O)Cn1c(CCC(=O)O)ccc1-c1cccs1	.	?	.	56µM	.
CCn1c2ccccc2c2cc(CN3CCN(C(=O)c4ccco4)CC3)ccc21	0.56µM	?	.	56µM	.
C=C1N(C)c2cc([N+](=O)[O-])c(N)cc2C1(C)C	?	31.6µM	.	.	.
